Bioassay records deposited in PubChem by National Center for Advancing Translational Sciences (NCATS).
NPSR antag: qHTS Assay for Antagonists of the Neuropeptide S Receptor: cAMP Signal Transduction; AID 1461, 2008; actives 1% (n = 220,000); Potency, µM (titrated, usually from 38.3 µM), inactives show top-dose activity change, negative = inhibition, usual class: inhibitors; CHO-NPSR cells, cAMP TR-FRET, antagonist mode; active = well fitted curve in the direction sought with a large enough effect; inconclusive = small, poorly fitted or top-dose-only effect, or another doubt; inactive = no such curve, though single readings can be large; an effect the other way counts as inactive or inconclusive; also: potency is read from the fitted curve at half-maximal effect; % is scaled to controls: 0 for no effect and ±100 for the full control effect; nearly all actives have a fitted effect of over 50% in size
TSHR antag: Antagonists of the Thyroid Stimulating Hormone Receptor: HTS campaign. actives 0.2% (n = 330,000). activity change, negative = inhibition, % at 11.5 µM. Thyrotropin receptor (Homo sapiens), P16473. TSHR-expressing cells, TSH-stimulated cAMP HTRF, 2 h; hits give low values;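 active = activity change below a set negative limit, meaning inhibition stronger than a set level, cut at about -70% in these data; inconclusive = activity change between two set negative limits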; also: % is scaled to controls: 0 for no effect and ±100 for the full control effect
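TSHR-expressing cells, 200/well, pre-treated with compound, then stimulated with EC80 TSH (4nM final) for 2 hours at 37 deg C. cAMP measured by competitive HTRF: anti-cAMP cryptate antibody in lysis buffer plus cAMP-d2, read after 30 minutes at room temperature.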
FBPA coupling cs: qHTS Assay for Inhibitors of Fructose-1,6-bisphosphate Aldolase from Giardia Lamblia: Coupling assay counterscreen. coupling enzyme system counterscreen, AmpLite Red fluorescence. activity change, negative = inhibition, % at 58.2 µM, hits read low. actives 0.67% (n = 290,000). AID 2472, 2010; in the data active = activity change below about -30%; also: % is scaled to controls: 0 for no effect and ±100 for the full control effect
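Fluorescence at 525 nm excitation and 598 nm emission measured inhibition of the coupled detection system without aldolase. Compounds (at 57.5 uM final) were preincubated 10 min at room temperature with coupling enzyme reagent before a 20 min substrate/AmpLite Red step.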
TRb-SRC2 inh: qHTS for Inhibitors of the Interaction of Thyroid Hormone Receptor and Steroid Receptor Coregulator 2; Thyroid hormone receptor beta (Homo sapiens), P10828; TRbeta-SRC2 peptide binding, fluorescence polarization; receptor liganded with 1 µM T3; Potency, µM (doses to about 106 µM), inactives show at the highest dose activity change, negative = inhibition, usual class: inhibitors; actives 0.065% (n = 280,000); AID 1469, 2008; active = well fitted curve in the direction sought with a large enough effect; inconclusive = small, poorly fitted or top-dose-only effect, or another doubt; inactive = no such curve, though single readings can be large; an effect the other way counts as inactive or inconclusive;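 also: potency is read from the fitted curve at half-maximal effect; plate controls were bound peptide for no effect and peptide without receptor for full effect; nearly all actives have a fitted effect of over 50% in size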
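Human TRb ligand-binding domain (0.6 uM) is mixed with 20 nM Texas Red SRC2 peptide and 1 uM T3; after compound addition and 5 hr at ambient temperature, polarization is measured and normalized to unbound and bound controls.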
TR SRC2 fluor cs: Total Fluorescence Counterscreen for Inhibitors of the Interaction of Thyroid Hormone Receptor and Steroid Receptor Coregulator 2 | TRb/SRC2 Texas Red total fluorescence interference | Potency, µM (doses to about 106 µM), without a hit: at the highest dose fluorescence change, negative = quenching | actives 0.29% (n = 280,000); active = well fitted curve in either direction with a large enough effect; inconclusive = small, poorly fitted or top-dose-only effect; also: potency is read from the fitted curve at half-maximal effect; % is scaled to controls: 0 for no effect and ±100 for the full control effect
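Flags fluorescent or light-absorbing compounds by total fluorescence, S + 2P, at 555 nm excitation and 632 nm emission. Mixture: 20 nM Texas Red SRC2 peptide, 0.6 uM human TRb LBD, 1 uM T3, 5% DMSO; compound exposure 5 h at ambient temperature.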
TCR activator: Activators of T cell receptors: qHTS campaign | primary human leukocytes, anti-CD3, IL-2 HTRF, 48 h | Potency, µM (titrated, usually from 9.22 µM), inactives show at the top dose activation of IL-2 secretion, hits mostly activators | 330,000 tested, under 10 active | AID 504894, 2011; active = well fitted curve in the direction sought with a large enough effect; inconclusive = small, poorly fitted or top-dose-only effect, or another doubt; inactive = no such curve, though single readings can be large; an effect the other way counts as inactive or inconclusive; also: % of control where 0% means no effect
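Using a-CD3 beads without co-stimulation, primary human leukocytes were exposed to compounds for 48 hr. An HTRF IL-2 kit measured the cytokine, with europium-to-d2 energy transfer producing emission at 665nm upon 320nm excitation.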
CASP1 redox cat: Concentration-Response Counterscreen for Redox Active Inhibitors of Caspase-1: Catalase; shares compounds with FBPA coupling cs; caspase-1 Ac-WEHD-AFC fluorescence rate, catalase buffer; Potency, µM (series often up to 57.5 µM), for the others: at the top dose activity change, negative = inhibition, hits mostly inhibitors; 30 tested, under 10 active; AID 888, 2007
CASP1 inh CRC: Confirmation Concentration-Response Assay for Allosteric/Competitive Inhibitors of Caspase-1; shares compounds with FBPA coupling cs; purified caspase-1, fluorogenic substrate cleavage; Potency, µM (titrated, usually from 57.5 µM), without a hit: at the top dose activity change, negative = inhibition, hits mostly inhibitors; actives 20% (n = 60); AID 896, 2007
CASP7 inh CRC: Confirmation Concentration-Response Assay for Allosteric/Competitive Inhibitors of Caspase-7. shares compounds with FBPA coupling cs. Potency, µM (top dose mostly 57.5 µM), without a hit: at the highest dose activity change, negative = inhibition, actives largely listed as inhibitors. 60 tested, under 10 active. recombinant caspase-7, fluorogenic substrate cleavage; active = well fitted inhibition curve with a large enough effect in the main read-out, with a control signal flat, not every such curve was filed as active; inconclusive = small, poorly fitted or top-dose-only effect, or a change in a side signal; inactive = no such curve, though single readings can be large or run the other way
Casp7 cysteine: Concentration-Response Counterscreen for Redox Active Inhibitors of Caspase-7: Cysteine; shares compounds with FBPA coupling cs; caspase-7 enzyme with cysteine, fluorogenic substrate, redox counterscreen; Potency, µM (series often up to 57.5 µM), for the others: top-dose activity change, negative = inhibition, hits mostly inhibitors; 60 tested, under 10 active
Casp7 catalase: Concentration-Response Counterscreen for Redox Active Inhibitors of Caspase-7: Catalase; shares compounds with FBPA coupling cs; Caspase-7 Ac-DEVD-AFC fluorescence rate, catalase buffer; Potency, µM (top dose mostly 57.5 µM), for inactives: at the highest dose activity, negative = inhibition, usual class: inhibitors; 30 tested, under 10 active; AID 909, 2007
Casp1 cysteine: Concentration-Response Counterscreen for Redox Active Inhibitors of Caspase-1: Cysteine; shares compounds with FBPA coupling cs; recombinant caspase-1, fluorogenic substrate, cysteine buffer; Potency, µM (highest dose often 57.5 µM), without a hit: at the top dose activity change, negative = inhibition, hits mostly inhibitors; 60 tested, under 10 active
The depositor's hits bear a star; ? = inconclusive; . = no result given; [ ] = another dose, or the depositor's remark. Only some compounds are listed: those with a hit (about 1% of all), similar ones and a draw of the others. Unless noted, calls follow the shape of the dose curve; as a rule, active = well fitted inhibition curve with a large enough effect in the main read-out, with a control signal flat; inconclusive = small, poorly fitted or top-dose-only effect, or a change in a side signal; inactive = no such curve, though single readings can be large or run the other way.

SMILES	NPSR antag	TSHR antag	FBPA coupling cs	TRb-SRC2 inh	TR SRC2 fluor cs	TCR activator	CASP1 inh CRC	CASP7 inh CRC	Casp7 cysteine	Casp1 cysteine	others
O=C(NCc1cccnc1)/C(=C\c1ccc(-c2cccc(Cl)c2)o1)S(=O)(=O)c1ccccc1	?	-20	3	7%	1%	-1%[46.1 µM]	.	.	.	.
O=C1Cc2ccccc2C(=O)N1CCc1ccccc1	4%[46.1 µM]	4	-47*	-4%	2%	3%	6.3µM*	10µM*	-3%	-1%
CN(C)c1ccc(C(c2ccccc2)c2ccc(N(C)C)cc2)cc1	.	.	.	7%[201 µM]	1%[201 µM]	.	.	.	.	.
COc1cc(N[C@@H](C)CCCN)c2ncccc2c1	.	.	-33*	1%[53 µM]	0%[53 µM]	.	-42%	-20%	-7%	-5%
Cc1ccc(NC(=O)N2CCC(c3nc4c(nnn4Cc4cccc(Cl)c4)c(=O)[nH]3)CC2)cc1	-16%[46.1 µM]	-8	1	5%	-4%	.	-10%	?	?	3%
COc1ccc(CC(=O)NCC(c2ccc(N(C)C)cc2)N2CCOCC2)cc1OC (configuration not stated)	.	.	.	2%	-2%	.	.	.	.	.
CCN(CC)c1nn2c(=O)c(C(=O)NCc3cccc(OC)c3OC)cnc2s1	.	.	.	-5%	-4%	.	.	.	.	.
COc1ccc(Cn2c(=O)[nH]c3cc(C(=O)N4CCN(Cc5ccccc5)CC4)ccc3c2=O)cc1	?	-30	4	-3%	1%	3%	-8%	?	?	4%	CASP1 redox cat=-3%;Casp7 catalase=?
O=C(c1ccccc1)c1cn(Cc2ccc(F)cc2)c2ccccc2c1=O	.	.	.	2%	-1%	.	.	.	.	.
